Columns and labels:
Assay in all cases: log2 ratio of Biotin-Ahx-Ub-VS probe labelling (fragment/DMSO); higher = less target engagement (more negative = stronger competition), active = hit call of the paper (q ≤ 0.05, log2 ratio ≤ -1)
Conditions in all cases: compound concentration: 200 uM; treatment time: 3 h
[1] = target: USP34 (UniProt Q70CQ2)
How it was run: (§1)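 Triplicate samples of HEK293T lysate, 495 µg each, received fragment at 200 µM or vehicle for 3 h, followed by Biotin-Ahx-Ub-VS (0.5 µM final) for 1 h. After NeutrAvidin enrichment of labelled DUBs and LysC/trypsin digestion, peptides were run by diaPASEF LC-MS/MS. The values are average log2 fragment/vehicle ratios from global-median-normalised Spectronaut label-free quantities, tested by unpaired t-test on proteins having ≥2 unique peptides.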

[2] = target: T1, USP36 (UniProt Q9P275)
T1 sequence (whole entry): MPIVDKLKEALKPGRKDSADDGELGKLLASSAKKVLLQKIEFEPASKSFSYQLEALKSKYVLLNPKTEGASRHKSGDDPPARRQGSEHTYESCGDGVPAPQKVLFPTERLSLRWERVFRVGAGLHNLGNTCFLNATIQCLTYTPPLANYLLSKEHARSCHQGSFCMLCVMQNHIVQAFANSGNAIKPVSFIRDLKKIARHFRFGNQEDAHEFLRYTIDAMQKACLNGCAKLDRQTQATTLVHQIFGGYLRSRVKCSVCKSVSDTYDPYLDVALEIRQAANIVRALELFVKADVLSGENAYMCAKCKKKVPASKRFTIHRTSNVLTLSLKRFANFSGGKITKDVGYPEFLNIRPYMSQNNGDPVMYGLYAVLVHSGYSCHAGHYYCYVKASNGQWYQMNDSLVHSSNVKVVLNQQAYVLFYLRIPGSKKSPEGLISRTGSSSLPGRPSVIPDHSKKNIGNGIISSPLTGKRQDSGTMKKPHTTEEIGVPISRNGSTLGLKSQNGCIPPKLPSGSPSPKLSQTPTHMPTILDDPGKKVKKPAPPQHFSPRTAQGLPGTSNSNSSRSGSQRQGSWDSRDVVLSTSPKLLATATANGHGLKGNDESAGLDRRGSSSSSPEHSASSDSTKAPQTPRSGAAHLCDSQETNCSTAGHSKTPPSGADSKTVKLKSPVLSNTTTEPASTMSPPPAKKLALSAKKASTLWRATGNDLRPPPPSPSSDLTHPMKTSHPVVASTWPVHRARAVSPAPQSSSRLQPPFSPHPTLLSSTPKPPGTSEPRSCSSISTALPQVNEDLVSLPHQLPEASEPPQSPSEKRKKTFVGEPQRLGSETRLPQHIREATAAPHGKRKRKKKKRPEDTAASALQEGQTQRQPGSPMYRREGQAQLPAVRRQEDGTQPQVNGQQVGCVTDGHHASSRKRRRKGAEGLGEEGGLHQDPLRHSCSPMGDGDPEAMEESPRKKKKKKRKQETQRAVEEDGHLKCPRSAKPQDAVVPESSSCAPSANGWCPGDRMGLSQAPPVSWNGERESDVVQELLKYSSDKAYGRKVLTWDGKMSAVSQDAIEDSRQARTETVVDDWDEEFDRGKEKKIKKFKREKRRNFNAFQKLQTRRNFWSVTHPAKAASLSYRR
How it was run: as §1

[3] = target: T2, USP38 (UniProt Q8NB14)
T2 sequence (whole entry): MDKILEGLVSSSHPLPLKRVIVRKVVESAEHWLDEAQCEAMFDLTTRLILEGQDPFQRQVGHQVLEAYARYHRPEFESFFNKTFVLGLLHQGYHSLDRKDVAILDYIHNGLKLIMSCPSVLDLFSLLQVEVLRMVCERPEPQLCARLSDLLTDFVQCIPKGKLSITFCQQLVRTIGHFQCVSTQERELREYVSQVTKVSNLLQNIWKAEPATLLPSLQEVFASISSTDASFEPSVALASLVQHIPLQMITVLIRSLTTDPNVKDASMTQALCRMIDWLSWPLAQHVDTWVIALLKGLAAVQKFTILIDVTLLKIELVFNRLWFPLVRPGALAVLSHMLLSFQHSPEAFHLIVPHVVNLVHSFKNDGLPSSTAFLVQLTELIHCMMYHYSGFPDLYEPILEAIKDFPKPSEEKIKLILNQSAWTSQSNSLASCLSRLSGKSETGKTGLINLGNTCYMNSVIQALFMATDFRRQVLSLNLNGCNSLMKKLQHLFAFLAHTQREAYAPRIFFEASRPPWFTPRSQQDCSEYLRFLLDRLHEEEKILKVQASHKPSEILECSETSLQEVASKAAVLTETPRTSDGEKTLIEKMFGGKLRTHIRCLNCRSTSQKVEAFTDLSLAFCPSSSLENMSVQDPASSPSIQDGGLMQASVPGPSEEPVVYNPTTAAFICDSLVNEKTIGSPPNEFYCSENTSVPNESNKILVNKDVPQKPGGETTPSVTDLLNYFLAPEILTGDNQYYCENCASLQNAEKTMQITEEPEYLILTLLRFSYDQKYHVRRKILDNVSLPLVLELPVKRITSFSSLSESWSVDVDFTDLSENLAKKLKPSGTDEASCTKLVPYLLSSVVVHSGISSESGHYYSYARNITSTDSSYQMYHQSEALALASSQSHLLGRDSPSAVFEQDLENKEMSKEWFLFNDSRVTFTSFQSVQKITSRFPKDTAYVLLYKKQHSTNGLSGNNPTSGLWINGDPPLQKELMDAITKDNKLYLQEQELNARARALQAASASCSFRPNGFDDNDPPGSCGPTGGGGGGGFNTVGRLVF
How it was run: as §1

[4] = target: T3, USP39 (UniProt Q53GS9)
T3 sequence (whole entry): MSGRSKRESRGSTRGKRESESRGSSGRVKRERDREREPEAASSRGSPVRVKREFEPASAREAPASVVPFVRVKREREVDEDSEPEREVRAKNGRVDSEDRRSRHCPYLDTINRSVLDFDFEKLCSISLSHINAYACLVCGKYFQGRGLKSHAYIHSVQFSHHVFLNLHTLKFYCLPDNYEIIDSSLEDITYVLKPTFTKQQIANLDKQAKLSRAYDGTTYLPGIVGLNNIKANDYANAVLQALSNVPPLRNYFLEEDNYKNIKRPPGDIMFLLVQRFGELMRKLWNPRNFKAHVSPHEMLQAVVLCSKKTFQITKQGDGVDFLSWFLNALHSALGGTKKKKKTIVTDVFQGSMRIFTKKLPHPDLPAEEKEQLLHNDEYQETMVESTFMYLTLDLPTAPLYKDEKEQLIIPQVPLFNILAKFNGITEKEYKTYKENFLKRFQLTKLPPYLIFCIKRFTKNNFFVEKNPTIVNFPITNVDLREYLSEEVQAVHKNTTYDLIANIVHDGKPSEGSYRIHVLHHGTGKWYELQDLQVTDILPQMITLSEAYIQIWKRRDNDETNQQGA
How it was run: as §1

[5] = target: T4, USP4 (UniProt Q13107)
T4 sequence (whole entry): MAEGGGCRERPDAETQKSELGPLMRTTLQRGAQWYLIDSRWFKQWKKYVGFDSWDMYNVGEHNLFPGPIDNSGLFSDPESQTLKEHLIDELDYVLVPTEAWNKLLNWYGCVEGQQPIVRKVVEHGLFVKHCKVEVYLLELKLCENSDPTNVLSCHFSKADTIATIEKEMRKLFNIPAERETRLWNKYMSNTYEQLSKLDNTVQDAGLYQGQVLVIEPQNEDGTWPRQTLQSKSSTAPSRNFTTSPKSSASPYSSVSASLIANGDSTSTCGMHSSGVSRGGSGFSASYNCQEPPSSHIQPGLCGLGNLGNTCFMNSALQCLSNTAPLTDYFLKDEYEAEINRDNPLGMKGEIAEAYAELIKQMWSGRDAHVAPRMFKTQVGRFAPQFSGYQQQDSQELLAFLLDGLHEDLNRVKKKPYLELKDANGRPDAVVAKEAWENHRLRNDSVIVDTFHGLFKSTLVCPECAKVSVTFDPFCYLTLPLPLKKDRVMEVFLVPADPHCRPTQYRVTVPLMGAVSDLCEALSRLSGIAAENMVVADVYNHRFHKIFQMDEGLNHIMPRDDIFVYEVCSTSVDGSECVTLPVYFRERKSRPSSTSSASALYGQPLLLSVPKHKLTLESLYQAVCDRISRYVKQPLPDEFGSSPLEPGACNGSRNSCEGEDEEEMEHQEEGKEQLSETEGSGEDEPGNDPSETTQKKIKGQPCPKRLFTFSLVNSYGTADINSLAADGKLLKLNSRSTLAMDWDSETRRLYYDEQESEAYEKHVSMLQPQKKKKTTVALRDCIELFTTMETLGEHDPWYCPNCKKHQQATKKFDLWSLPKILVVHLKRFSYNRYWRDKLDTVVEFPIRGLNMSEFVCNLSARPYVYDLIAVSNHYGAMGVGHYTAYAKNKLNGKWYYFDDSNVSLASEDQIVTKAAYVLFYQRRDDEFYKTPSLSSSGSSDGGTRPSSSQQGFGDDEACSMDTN
How it was run: as §1

Measured: log2 ratio of Biotin-Ahx-Ub-VS probe labelling

USP34, sequence (Q70CQ2 whole entry, the tested form may be a part): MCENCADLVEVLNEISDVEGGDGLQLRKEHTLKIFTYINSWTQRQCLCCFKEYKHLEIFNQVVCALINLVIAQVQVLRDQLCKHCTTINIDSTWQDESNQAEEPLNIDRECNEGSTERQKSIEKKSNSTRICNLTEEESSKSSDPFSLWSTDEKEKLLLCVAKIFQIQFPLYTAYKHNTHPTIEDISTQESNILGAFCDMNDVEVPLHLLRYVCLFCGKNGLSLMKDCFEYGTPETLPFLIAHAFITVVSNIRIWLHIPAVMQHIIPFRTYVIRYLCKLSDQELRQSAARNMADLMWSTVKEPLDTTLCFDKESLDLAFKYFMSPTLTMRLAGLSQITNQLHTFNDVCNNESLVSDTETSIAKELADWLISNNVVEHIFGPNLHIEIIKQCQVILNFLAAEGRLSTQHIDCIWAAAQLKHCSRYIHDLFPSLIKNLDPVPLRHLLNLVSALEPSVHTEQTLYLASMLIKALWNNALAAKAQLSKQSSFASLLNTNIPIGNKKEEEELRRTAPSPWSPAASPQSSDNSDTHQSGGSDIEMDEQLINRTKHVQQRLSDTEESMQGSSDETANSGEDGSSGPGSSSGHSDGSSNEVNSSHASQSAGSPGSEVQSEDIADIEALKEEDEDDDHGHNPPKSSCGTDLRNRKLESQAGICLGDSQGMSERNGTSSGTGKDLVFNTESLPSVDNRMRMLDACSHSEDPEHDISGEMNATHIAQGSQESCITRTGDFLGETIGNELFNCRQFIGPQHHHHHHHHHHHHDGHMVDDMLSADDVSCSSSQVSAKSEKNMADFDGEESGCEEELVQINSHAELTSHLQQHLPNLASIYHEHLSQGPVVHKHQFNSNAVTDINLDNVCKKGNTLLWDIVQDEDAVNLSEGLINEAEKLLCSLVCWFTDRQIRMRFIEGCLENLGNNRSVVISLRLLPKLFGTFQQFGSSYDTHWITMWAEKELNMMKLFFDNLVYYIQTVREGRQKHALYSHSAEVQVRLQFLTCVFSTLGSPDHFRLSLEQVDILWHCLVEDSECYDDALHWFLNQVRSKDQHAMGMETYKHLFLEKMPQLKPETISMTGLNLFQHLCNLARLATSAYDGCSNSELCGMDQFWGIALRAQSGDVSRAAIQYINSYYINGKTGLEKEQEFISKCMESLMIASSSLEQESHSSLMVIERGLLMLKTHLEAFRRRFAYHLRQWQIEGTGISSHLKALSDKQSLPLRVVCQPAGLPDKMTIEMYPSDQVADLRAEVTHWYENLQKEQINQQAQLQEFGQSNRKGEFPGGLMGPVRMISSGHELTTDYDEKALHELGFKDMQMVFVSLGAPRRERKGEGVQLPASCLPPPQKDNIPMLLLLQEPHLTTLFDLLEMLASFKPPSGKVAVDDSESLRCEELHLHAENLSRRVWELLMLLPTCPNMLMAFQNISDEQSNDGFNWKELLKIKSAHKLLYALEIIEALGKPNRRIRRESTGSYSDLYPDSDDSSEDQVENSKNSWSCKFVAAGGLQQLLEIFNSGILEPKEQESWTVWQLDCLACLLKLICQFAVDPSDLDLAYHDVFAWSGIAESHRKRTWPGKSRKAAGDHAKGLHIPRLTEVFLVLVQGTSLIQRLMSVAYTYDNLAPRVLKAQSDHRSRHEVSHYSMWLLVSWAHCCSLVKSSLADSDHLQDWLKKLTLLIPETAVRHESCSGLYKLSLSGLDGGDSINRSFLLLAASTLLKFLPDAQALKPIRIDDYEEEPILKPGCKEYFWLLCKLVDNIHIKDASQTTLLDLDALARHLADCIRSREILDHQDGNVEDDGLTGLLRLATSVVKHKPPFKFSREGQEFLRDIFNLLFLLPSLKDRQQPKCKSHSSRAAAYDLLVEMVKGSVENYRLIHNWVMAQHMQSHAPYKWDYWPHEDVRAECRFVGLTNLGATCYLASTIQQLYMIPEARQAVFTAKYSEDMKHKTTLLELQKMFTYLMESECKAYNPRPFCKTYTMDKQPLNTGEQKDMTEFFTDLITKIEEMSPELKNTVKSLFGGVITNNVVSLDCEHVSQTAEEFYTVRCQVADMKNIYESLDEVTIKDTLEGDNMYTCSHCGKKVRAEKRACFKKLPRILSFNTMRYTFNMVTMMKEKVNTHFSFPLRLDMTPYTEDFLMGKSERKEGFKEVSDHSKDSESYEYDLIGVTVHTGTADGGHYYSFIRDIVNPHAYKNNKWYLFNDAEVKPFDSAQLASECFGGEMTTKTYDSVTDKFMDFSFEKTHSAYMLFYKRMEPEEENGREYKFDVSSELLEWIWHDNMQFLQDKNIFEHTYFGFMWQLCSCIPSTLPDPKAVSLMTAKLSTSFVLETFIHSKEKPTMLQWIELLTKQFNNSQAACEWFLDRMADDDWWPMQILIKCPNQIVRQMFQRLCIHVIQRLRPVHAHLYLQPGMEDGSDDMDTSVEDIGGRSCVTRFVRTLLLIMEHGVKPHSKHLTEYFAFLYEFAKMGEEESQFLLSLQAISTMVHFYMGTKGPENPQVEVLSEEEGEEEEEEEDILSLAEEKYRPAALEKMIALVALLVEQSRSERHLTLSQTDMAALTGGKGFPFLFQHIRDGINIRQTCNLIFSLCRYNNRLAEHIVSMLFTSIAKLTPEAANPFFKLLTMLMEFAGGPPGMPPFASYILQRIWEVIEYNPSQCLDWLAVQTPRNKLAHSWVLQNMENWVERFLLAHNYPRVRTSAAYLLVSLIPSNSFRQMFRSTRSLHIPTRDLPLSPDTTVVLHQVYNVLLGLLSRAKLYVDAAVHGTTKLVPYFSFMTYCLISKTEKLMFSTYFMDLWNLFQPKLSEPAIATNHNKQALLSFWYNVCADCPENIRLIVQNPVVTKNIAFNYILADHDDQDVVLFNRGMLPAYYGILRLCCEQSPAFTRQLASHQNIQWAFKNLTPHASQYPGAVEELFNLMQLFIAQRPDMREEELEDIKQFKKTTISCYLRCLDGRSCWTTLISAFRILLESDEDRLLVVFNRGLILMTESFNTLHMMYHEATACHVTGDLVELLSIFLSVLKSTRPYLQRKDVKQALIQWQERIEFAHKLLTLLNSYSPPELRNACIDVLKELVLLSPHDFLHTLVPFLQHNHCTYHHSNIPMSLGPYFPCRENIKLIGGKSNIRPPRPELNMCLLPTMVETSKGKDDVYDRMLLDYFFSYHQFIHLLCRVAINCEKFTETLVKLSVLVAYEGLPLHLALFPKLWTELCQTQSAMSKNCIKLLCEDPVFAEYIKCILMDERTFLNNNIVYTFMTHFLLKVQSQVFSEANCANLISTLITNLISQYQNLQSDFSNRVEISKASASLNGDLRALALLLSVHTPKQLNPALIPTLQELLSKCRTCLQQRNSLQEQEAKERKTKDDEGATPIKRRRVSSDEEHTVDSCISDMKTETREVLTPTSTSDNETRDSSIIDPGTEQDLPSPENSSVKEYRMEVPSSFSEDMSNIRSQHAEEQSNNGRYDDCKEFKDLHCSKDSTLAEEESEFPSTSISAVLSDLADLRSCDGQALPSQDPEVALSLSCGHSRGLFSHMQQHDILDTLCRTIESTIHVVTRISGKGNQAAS

Cc1ncsc1CCNC(=O)CCl
inactive: [1] 0.121 | [2] -0.151 | [3] 0.14 | [4] -0.101 | [5] 0.244
